According to PubChem BioAssay (NCATS):
Unmarked numbers belong to inactive results. Calls of active or inactive are those of the source. Calls come from the whole dose curve; as a rule, active = well fitted inhibition curve with a large enough effect; inconclusive = small, poorly fitted or top-dose-only effect; inactive = no such curve, though single readings can be large or run the other way.

test: qHTS assay for measurement of the activity of small molecule inhibitors on Zika virus induced Caspase-3 activity in human astrocytoma cells (AID 1224859); conditions: SNB-19 ZIKV-induced caspase-3/7, luminescence, 6 h; series mostly up to 45.7 µM; activity change, negative = inhibition: at the top concentration;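 note: plate controls were ZIKV-infected untreated cells for no effect and uninfected cells for full effect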
Method in brief: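 In SNB-19 cells plated at 250 cells/well and grown 16-20 h, compounds were applied 1 h before ZIKV (2 FFU/cell). Six hours later caspase-3/7 luminescence was recorded.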

Compound | activity change, negative = inhibition [%] | outcome
FC(F)(F)c1cccc(C2=CCN(CCc3ccc4ccccc4c3)CC2)c1 | -16.5 | 
Oc1ccc(Cl)cc1Cc1ccccc1 |  | inactive
NCC(CC(=O)O)c1ccc(Cl)cc1 (stereo unspecified) |  | inactive
CCN(CC)CCOC(=O)C(O)(c1ccccc1)c1ccccc1 | -12.2 | 
Clc1ccc(CCC(Cn2ccnc2)Sc2c(Cl)cccc2Cl)cc1 (stereo unspecified) |  | inactive
NCCc1cc(O)c(O)cc1O | -6.39 | 
Cc1ccc(-c2nc3ccc(C)cn3c2CC(=O)N(C)C)cc1 | -0.456 | 
CCC(COC(=O)c1cc(OC)c(OC)c(OC)c1)(c1ccccc1)N(C)C (stereo unspecified) | 3.33 | 
N[C@@H](Cc1ccc(Oc2cc(I)c(O)c(I)c2)c(I)c1)C(=O)O | 10.2 | 
Clc1cccc(N2CCNCC2)c1 | -9.99 | 
NCC(O)c1ccc(O)cc1 (stereo unspecified) |  | inactive
Oc1ccccc1-c1ccccc1 | -1.79 | 
CC(C)(C)NCC(O)c1cc(Cl)c(N)c(Cl)c1 (stereo unspecified) | 13.2 | 
Clc1ccc(COC(Cn2ccnc2)c2ccc(Cl)cc2Cl)cc1 (stereo unspecified) |  | inactive
O=C(O)c1ccc2[nH]cc(CCCCN3CC=C(c4ccccc4)CC3)c2c1 | -6.4 | 
Cc1ccc(S(=O)(=O)N[C@@H](CCCCN)C(=O)CCl)cc1 |  | inactive
C=C1CC[C@@]2(O)[C@H]3Cc4ccc(O)c5c4[C@@]2(CCN3CC2CC2)[C@H]1O5 | -8.62 | 
CCOC(=O)C1(c2ccccc2)CCN(CCC(C#N)(c2ccccc2)c2ccccc2)CC1 | 11.9 | 
O=[N+]([O-])c1cc([As](=O)(O)O)ccc1O | -0.67 | 
Oc1cc(Cl)ccc1Oc1ccc(Cl)cc1Cl |  | inactive
CN1C(=S)CN=C(c2ccccc2)c2cc(Cl)ccc21 | -5.69 | 
